# Source: PubChem BioAssay (National Center for Advancing Translational Sciences (NCATS))
# LmPK inh: LmPK (Leishmania mexicana) enzyme inhibition | Q27686 | purified LmPK, Kinase-Glo ATP luminescence, 1 h | actives 0.37% (n = 290,000) | Potency, µM (titrated, usually from 57.5 µM), for inactives: at the highest dose activity change, negative = inhibition, usual class: inhibitors | AID 1721; also: potency is read from the fitted curve at half-maximal effect; % is scaled to controls: 0 for no effect and ±100 for the full control effect
#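 ATP generated from ADP (0.1 mM) and PEP (0.5 mM) by 0.1 nM LmPK over 1 h at room temperature (pH 7.2 imidazole buffer) was detected by coupled luciferase luminescence. Values were normalized to uninhibited and no-enzyme wells.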
# Shiga inhibitor: blocks Shiga toxin action in Vero cells | Vero cells, Shiga toxin protein synthesis inhibition reporter | inhibition, % at 38.7 µM | actives 9.2% (n = 290,000); in the data active = inhibition mostly above about 28%, no sharp cut-off; inactive = mostly below about 43%; also: 0% is about no effect
# NS1 inh: inhibitors of influenza NS1 protein function; Potency, µM (doses to about 46.1 µM), for the others: at the highest dose activity, positive = more growth; actives 0.4% (n = 270,000); calls by dose curve; also: potency is read from the fitted curve at half-maximal effect; actives are rising curves; nearly all actives have a fitted effect of over 50% in size
#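 Recovery from NS1-induced slow growth read by OD600 in budding yeast switched to galactose assay medium (pH 6.0, -URA) at 1:100 dilution. Compound 23 nl per well; the matching strain lacking NS1 serves as control.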
# FBPA Giardia inh: Giardia lamblia aldolase inhibition; purified Giardia FBPA; Potency, µM (top dose mostly 59.6 µM), for inactives: at the highest dose activity, negative = inhibition, hits mostly inhibitors; actives 0.71% (n = 290,000); also: potency is read from the fitted curve at half-maximal effect; % is scaled to controls: 0 for no effect and ±100 for the full control effect; nearly all actives have a fitted effect of over 55% in size
# Target sequence (A8B2U2 whole entry, looked up): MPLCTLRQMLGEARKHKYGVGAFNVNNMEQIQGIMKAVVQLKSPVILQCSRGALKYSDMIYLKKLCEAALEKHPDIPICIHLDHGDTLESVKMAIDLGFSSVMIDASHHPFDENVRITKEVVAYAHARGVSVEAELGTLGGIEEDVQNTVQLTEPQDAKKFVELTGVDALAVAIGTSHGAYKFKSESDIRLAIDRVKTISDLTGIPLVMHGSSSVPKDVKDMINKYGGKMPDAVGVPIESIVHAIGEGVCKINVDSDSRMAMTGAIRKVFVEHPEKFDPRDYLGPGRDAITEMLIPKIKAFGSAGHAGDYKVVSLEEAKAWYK
#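 Giardia FBPA (40 nM reagent) was preincubated 10 min at RT with compound (up to 57.5 uM final), then substrate plus GAPDH/TPI/NAD/arsenate coupling system with diaphorase/resazurin was added; resorufin fluorescence (525/598 nm) was read after 20 min.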
# Cycloheximide cs: affects cycloheximide protein synthesis inhibition readout, counter-screen. actives 12% (n = 300,000). cell reporter, cycloheximide protein synthesis inhibition counterscreen. max response, %; in the data active = max response mostly above about 13%, no sharp cut-off; inactive = mostly below about 14%; also: read at 38.3 µM for the half of the compounds with a filed dose; 0% is about no effect
# Active calls of the source: *; u = inconclusive; x = no result given. Most compounds without a hit are left out; they make up all but 14% or so of the library. Unless noted, calls follow the shape of the dose curve; as a rule, active = well fitted curve in the direction sought with a large enough effect; inconclusive = small, poorly fitted or top-dose-only effect, or another doubt; inactive = no such curve, though single readings can be large; an effect the other way counts as inactive or inconclusive.
SMILES,LmPK inh,Shiga inhibitor,NS1 inh,FBPA Giardia inh,Cycloheximide cs
COc1ccc(CNC(=O)CSc2nc3ccccc3n2C(C)=O)cc1,2.3%,-5.2,-8.7%,11.5%,-2.7
CC(C)CN=CC1=C(O)c2ccccc2C1=O,-28.5%,71.9*,-1.9%,2.9%,36.6*
Cc1cccc(C)c1NC(=O)CCCN1C(=O)C(c2ccccc2)Oc2cccnc21 (centres undefined),-3.9%,-0.9,-5.1%,8.9%,13.8
CCc1c(C)sc(NC(=O)c2ccoc2C)c1C(N)=O,-13.9%,11.6,-12.3%,x,21.5*
Cc1[nH]c2ccccc2c1C(=O)COc1ccccc1,4.8%,48.6,-7.4%,-3.6%,14.8*
COC(c1ccccc1)c1nnc(CCC(=O)N(C)C(C2CC2)C2CC2)o1 (centres undefined),-8.6%,83.8*,-3.1%,4.1%,50.2*
CC(C)n1cnc2cc(NCc3ccccn3)ccc21,-2.2%,70.0*,4.7%,-28.5%,71.9*
Cc1ccc(NC(=O)c2ccccc2NC(=O)c2cccs2)cc1,0.2%,14.0,-8.6%,10.5%,1.5
O=C(Cn1cccc1C(=O)c1ccccc1)NCc1ccccc1Cl,5.1%,75.0*,-8.6%,x,37.6*
O=C(/C=C/c1ccco1)Nc1ccc2c(c1)OCO2,-19.1%,113.3*,x,-16.8%,38.3*
CCCOC(=O)/C(=C\C=C\c1ccco1)NC(=O)c1ccccc1,28.5%,114.7*,x,-14.7%,51.2*
Cc1cc(Nc2ccc(Cl)cc2)nc(-c2ccccc2O)n1,1.1%,46.3,4.6%,1.3%,15.1
COCCNC(=O)C(=O)Nc1cc2c3c(c1)CCC(=O)N3CCC2,-4.1%,-5.6,-2.8%,3.7%,-1.3
CNc1ncnc2ccc(-c3cccc(OC)c3)cc12,x,x,x,-0.1%,x
CC1CC=CC2C1C(=O)N(Cc1ccccc1)C2c1ccc(-c2ccc(N(C)C)cc2)cc1F (centres undefined),x,1.9,x,-1.5%,7.6
CN(c1ccccc1)S(=O)(=O)c1cccc(C(=O)OCC(=O)NCc2ccco2)c1,-1.7%,13.2,x,10.8%,12.3
O=C(Nc1ccc(Nc2ccncc2)cc1)c1ccc(Nc2ccnc3ccc([N+](=O)[O-])cc23)cc1[N+](=O)[O-],0.1%,-6.7,8.5%,-7.7%,-2.3
COc1ccc(C(CNC(=O)C2CC2)N(C)C)cc1 (centres undefined),0.4%,26.8*,16.8%,x,16.7*
CN(C)c1ccc(CNn2cnnc2SCc2ccccc2F)cc1,5.1%,37.2*,-17.8%,-2.7%,24.6*
Cc1cccc(C(=O)O/N=C2\CCCc3ccccc32)c1,-20.7%,41.4*,-26.1%,0.2%,24.1*
Cc1cc(C(=O)N/N=C/c2ccc(OCc3ccccc3)cc2)c(C)o1,10.7%,55.9,-6.6%,-8.1%,21.7*
c1cc[n+]2c(c1)-c1cccc[n+]1CC2,x,7.6,x,-20.6%,4.0
Cc1ccc(NC2c3ccccc3C(=O)N2c2cccnc2)cc1 (centres undefined),-1.8%,1.3,-1.4%,4.2%,1.2
O=C(Cc1ccccc1F)Nc1ccc(S(=O)(=O)Nc2ncccn2)cc1,-2.4%,-5.3,11.2%,-5.2%,7.8
Cc1ccccc1-n1c(SCC(=O)c2c(N)n(C)c(=O)n(C)c2=O)nnc1-c1cccnc1,-1.6%,-10.2,3.1%,-5.0%,-4.7
SMILES,LmPK inh,Shiga inhibitor,NS1 inh,FBPA Giardia inh,Cycloheximide cs
CCN(CC)CCCNc1nc(SC)nc2sc3c(c12)CCN(C)C3,2.3%,2.1,1.3%,0.6%,-2.2
O=C(O)c1cccc(N2C(=O)c3cc([N+](=O)[O-])cc4cc([N+](=O)[O-])cc(c34)C2=O)c1,-4.3%,-5.6,u,u,-4.1
Cc1cccc(-n2ncc3c(NCCCO)ncnc32)c1,8.2%,42.0,-3.1%,-5.7%,38.1*
Cc1cc(C)c(NC(=O)CS(=O)CC(=O)NCCN2CCCCCC2)c(C)c1 (centres undefined),2.5%,-2.9,4.5%,-10.1%,-2.5
COc1cccc(COc2ccc3ccc(=O)oc3c2)c1,-8.2%,65.4*,-7.3%,-6.1%,35.1*
OC[C@H]1OC(Nc2ccc(N=Nc3ccccc3)cc2)[C@@H](O)[C@@H](O)[C@@H]1O (some centres undefined),4.6%,112.3*,3.9%,6.0%,37.1*
COc1cc(C(=O)Nc2nnc(C)s2)cc(OC)c1OC,2.1%,-4.5,-1.2%,0.8%,-2.3
Cn1ccnc1SCC(=O)Nc1ccc2c(c1)OC(F)(F)O2,1.6%,22.2,x,1.5%,14.8*
O=C(N/N=C/c1ccc(Cl)cc1)C1CC12CCC2 (centres undefined),-5.1%,132.5*,x,-1.1%,52.7*
Cn1c(=O)oc2cc(S(=O)(=O)Nc3ccc4c(c3)OCCO4)ccc21,9.0%,42.4,-15.9%,10.8%,15.6
Cc1cccc(-c2n[nH]c(=S)n2Cc2ccccc2)c1,17.8µM*,-5.4,-24.3%,7.8%,-4.2
c1ccc(OCCSc2nnnn2C2CCCCC2)cc1,-1.6%,95.1*,-14.4%,7.0%,30.3*
Cc1cccc(Nc2ncnc3onc(-c4cccc(Cl)c4)c23)c1C,0.4%,12.0,-52.1%,7.5%,8.2*
CCCCOc1ccc(N=Cc2ccc[nH]2)cc1,-0.2%,x,-27.4%,-1.7%,1.0
Cc1cc(C)nc(SCC2COc3ccccc3O2)n1 (centres undefined),-4.8%,78.6*,-67.6%,-0.6%,24.2
OC(C#Cc1ccccn1)c1cccs1 (centres undefined),-15.4%,48.0*,-5.7%,u,50.7*
O=C(CN1CCN(Cc2ccc(F)cc2)CC1)NCc1ccccc1,-6.4%,-3.5,6.8%,-4.0%,-1.5
COC(=O)c1nnn(-c2nonc2N)c1COc1ccc(C=O)cc1OC,10.7%,-8.8,u,-0.3%,0.7
CCOc1ccc(Cl)cc1CN1CCOCC1,-3.9%,37.1,-1.9%,-14.2%,14.3
Cc1ccc(N(CC(=O)NC2CCCC2)C(=O)CNC(=O)c2cccs2)cc1F,-1.2%,-7.0,7.4%,-17.0%,-4.5
COc1cccc(NC(=O)Nc2ccc(Cc3ccncc3)cc2)c1,3.8%,42.1,-10.3%,0.6%,9.4
Cc1cccc(-n2nnc(C(=O)NCc3ccc4c(c3)OCO4)c2N)c1,-2.4%,-9.2,-20.9%,-8.6%,1.1
CC(=O)c1ccc(NC(=S)NNC(=O)NC2CCCCC2)cc1,-0.6%,58.8,x,1.0%,20.5*
Cc1ccccc1CN1CCN(CC(=O)NC(C)c2ccccc2)CC1 (centres undefined),1.4%,19.6,5.2%,2.2%,-0.5
Cc1ccccc1/C(N)=N/OC(=O)c1ccc(F)cc1,15.8µM*,107.2*,-62.3%,0.0%,47.2*
C=CCN(C(=O)Cc1cccs1)c1nc(-c2ccc(S(C)(=O)=O)cc2)cs1,-2.1%,72.8*,20.5%,-8.3%,20.9*
COc1ccccc1NC(=S)NNC(=O)c1nn(C)cc1Cl,1.0%,45.0,10.5%,u,14.1
CCOc1ccc(N2CC(C(=O)NC3CCCCCC3)CC2=O)cc1 (centres undefined),-7.9%,-14.1,-10.2%,7.4%,-6.5
COc1cc(C(O)c2nc3ccccc3n2C(C)C)cc(OC)c1OC (centres undefined),-3.5%,-6.3,-5.6%,-0.5%,2.9
COc1cc(/C=N/NC(=O)C(=O)/C=C2\NC3(CCCC3)Cc3ccccc32)ccc1O,3.1%,-6.9,4.7%,-3.3%,-3.3
